± gives the standard deviation of the averaged measurements.
The compounds below were run on Caenorhabditis elegans N2 infected with Nematocida parisii ERTm1 (assay: progeny production relative to DMSO uninfected control; higher = more progeny despite microsporidia infection (inhibition of infection with low host toxicity)). Conditions: infection time 6 days; 40 µM.
Method in brief: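 Bleach-synchronised wild-type C. elegans L1 larvae (100 per well) were placed in 96-well plates with K-medium, E. coli OP50 and 15,000 N. parisii spores/μL, with compound pinned to 100 μM or 40 μM in 1% DMSO. Plates were shaken at 21°C for 6 days; worms were then Rose Bengal-stained, flatbed-scanned and counted with WorMachine, each compound and dose tested three times. Progeny production is given as a percentage of the spore-free vehicle control, averaged across replicates.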

`COc1cc(NC(=O)CN2C(=O)NC(c3ccccc3)(c3ccccc3)C2=O)cc(OC)c1` and `O=c1[nH]c(=O)n(Cc2cccc(Oc3ccccc3)c2)cc1Nc1ccccc1` are within error of each other in progeny production: 3.5 ± 1% for the first, 4.29 ± 3.5% for the second.

`CC(C)c1cc2c(cc1S(=O)(=O)O)[C@@]1(C)CCC[C@@](C)(C(=O)O)[C@@H]1CC2` and `CCN(CC)S(=O)(=O)c1ccc(Cl)c(C(=O)Nc2sc3c(c2C#N)CCCC3)c1` are within error of each other in progeny production: 8.72 ± 4.5% for the first, 6.31 ± 2.1% for the second.

`CCc1ccccc1OCCN1CCCCCC1` and `O=C(Nc1ncc(Cc2cccc3ccccc23)s1)C1CCCCC1` are within error of each other in progeny production: 7.17 ± 1.6% for the first, 8.93 ± 0.69% for the second.

`O=C(NNC(=S)Nc1ccc(Cl)cc1)c1ccncc1` and `CCCCc1ccc(-c2cc(C(=O)O)cc(-c3ccc(Cl)cc3)n2)cc1` are within error of each other in progeny production: 2.76 ± 1.4% for the first, 5.13 ± 5.7% for the second.

`CN(C)c1[nH]c(=O)ncc1F` and `O=C(Nc1[nH]c(=O)ncc1F)c1ccccc1` are within error of each other in progeny production: 3.57 ± 3.5% for the first, 4.09 ± 0.71% for the second.

Compared with `Nc1nc(-c2ccccc2)nc2[nH]nc(Nc3ccc(C(F)(F)F)cc3)c12`, `Cc1nc(Nc2ccc(F)cc2)nc(N2CCc3ccccc3C2C)c1C` (stereo not drawn) is lower in progeny production: 7.69 ± 2.2% for the first, 2.7 ± 0.53% for the second.

`CC(N)C12CC3CC(CC(C3)C1)C2` (stereo not drawn) and `COc1c(NC(=O)[C@H]2CC[C@@H](COc3ccc([N+](=O)[O-])cc3)CC2)c(F)cc2c(=O)c(C(=O)O)cn(C3CC3)c12` are within error of each other in progeny production: 3.85 ± 0.59% for the first, 4.64 ± 2.9% for the second.

`O=C(O)c1ccccc1Sc1ncnc2sc3c(c12)CCC3` and `O=C(NC1CCCc2c1[nH]c1ccc(Cl)cc21)c1ccccn1` (stereo not drawn) are within error of each other in progeny production: 3.94 ± 1.7% for the first, 2.24 ± 0.5% for the second.

`O=C(Nc1ccccc1)N(Cc1cc(Br)ccc1O)c1ccc(F)cc1` and `O=C(Nc1ccc(-c2ccccc2)cc1)C1=C(O)C(Cc2ccccc2)OC1=O` (stereo not drawn) are within error of each other in progeny production: 3.85 ± 1% for the first, 5.44 ± 3.9% for the second.

`CCc1ccc(C2CC(C(F)(F)F)n3ncc(C(=O)NCc4ccc(OC)cc4)c3N2)cc1` (stereo not drawn) and `CCc1nc2ccc(Cl)cn2c1C(=O)NCc1ccc(N2CCC(c3ccc(OC(F)(F)F)cc3)CC2)cc1` are within error of each other in progeny production: 8.73 ± 4.8% for the first, 4.78 ± 2.6% for the second.

`O=C1NC(=S)N/C1=C\c1cc(Br)cc(Br)c1O` and `Nc1nc(=O)c(Br)c(-c2ccccc2)[nH]1` are within error of each other in progeny production: 6.18 ± 0.84% for the first, 5.86 ± 5.3% for the second.

First: Nc1nnc(-c2ccc(Cl)cc2)s1
Second: CC(C)Nc1ncnc2c1cnn2-c1ccc(Cl)cc1
The progeny production of the first is lower: 5.44 ± 1.4% for the first, 8.31 ± 1.1% for the second.

`CCC[C@H](NC(=O)[C@@H]1[C@H]2CCC[C@H]2CN1C(=O)[C@@H](NC(=O)[C@@H](NC(=O)c1cnccn1)C1CCCCC1)C(C)(C)C)C(=O)C(=O)NC1CC1` and `O=C(O)[C@H]1C2CCC(CC2)[C@@H]1Nc1nc(-c2c[nH]c3ncc(F)cc23)ncc1F` are within error of each other in progeny production: 9.24 ± 1.8% for the first, 8.03 ± 4.7% for the second.

Going from `CCCCc1ccc(S(=O)(=O)Nc2cc(C)on2)cc1` to `Cc1onc(-c2ccccc2)c1-c1ccc(S(N)(=O)=O)cc1`, the progeny production falls from 7.98 ± 1.1% to 3.75 ± 1.8%.

`CNCC(=O)OCc1cccnc1N(C)C(=O)OC(C)[n+]1cnn(C[C@](O)(c2cc(F)ccc2F)[C@@H](C)c2nc(-c3ccc(C#N)cc3)cs2)c1` (stereo partly drawn) and `CCNC(=O)Nc1cc2c(-c3ccnc(C)c3)ccc(CNC(=O)OC)c2cn1` are within error of each other in progeny production: 7.13 ± 1.5% for the first, 4.61 ± 1.9% for the second.

`NC[C@H]1OB(O)c2c(OCCCO)cccc21` and `CCN(CC)CCn1c(=N)n(CC(O)COc2ccc(Cl)cc2Cl)c2ccccc21` (stereo not drawn) are within error of each other in progeny production: 4.23 ± 2.7% for the first, 7.02 ± 2.2% for the second.

`Nc1nc(O)c2ncn([C@@H]3O[C@H](CO)[C@@H](O)[C@H]3F)c2n1` and `O=C(/C=C\n1cnc(-c2cc(C(F)(F)F)cc(C(F)(F)F)c2)n1)NNc1ccccn1` are within error of each other in progeny production: 4.36 ± 1.3% for the first, 3.49 ± 1.1% for the second.

`C[C@@H](O)[C@H](N)C(=O)NS(=O)(=O)c1cccc(-c2ccc3[nH]ncc3c2)c1` and `NC(=O)c1cnc2ccc(S(=O)(=O)c3ccccc3)cc2c1Nc1ccc(O)cc1` are within error of each other in progeny production: 3.15 ± 1.8% for the first, 6.94 ± 3.1% for the second.

Compared with `Cc1ccc(Oc2ccccc2-c2csc(N=C3NCCCN3)n2)c(C)c1`, `Cc1cc(C)n2nc(C(=O)NS(=O)(=O)c3c(C)cccc3OC(F)(F)F)nc2n1` is higher in progeny production: 4.22 ± 1.2% for the first, 9.33 ± 0.97% for the second.

With `CC(C)(C)c1ccc(Oc2ccc(N)cc2)cc1` the progeny production was 3.17 ± 1.1%.

Same assay, conditions: infection time 6 days; 100 µM

`COc1cc(NC(=O)CN2C(=O)NC(c3ccccc3)(c3ccccc3)C2=O)cc(OC)c1` and `O=c1[nH]c(=O)n(Cc2cccc(Oc3ccccc3)c2)cc1Nc1ccccc1` are within error of each other in progeny production: 15.8 ± 11% for the first, 9.39 ± 4.3% for the second.

Going from `CC(C)c1cc2c(cc1S(=O)(=O)O)[C@@]1(C)CCC[C@@](C)(C(=O)O)[C@@H]1CC2` to `CCN(CC)S(=O)(=O)c1ccc(Cl)c(C(=O)Nc2sc3c(c2C#N)CCCC3)c1`, the progeny production rises from 4.55 ± 3% to 31.3 ± 22%.

`CCc1ccccc1OCCN1CCCCCC1` and `O=C(Nc1ncc(Cc2cccc3ccccc23)s1)C1CCCCC1` are within error of each other in progeny production: 20.2 ± 6% for the first, 13 ± 5.7% for the second.

`O=C(NNC(=S)Nc1ccc(Cl)cc1)c1ccncc1` and `CCCCc1ccc(-c2cc(C(=O)O)cc(-c3ccc(Cl)cc3)n2)cc1` are within error of each other in progeny production: 18.4 ± 12% for the first, 9.87 ± 7.3% for the second.

`CN(C)c1[nH]c(=O)ncc1F` and `O=C(Nc1[nH]c(=O)ncc1F)c1ccccc1` are within error of each other in progeny production: 14.8 ± 7.8% for the first, 23.8 ± 20% for the second.

`Nc1nc(-c2ccccc2)nc2[nH]nc(Nc3ccc(C(F)(F)F)cc3)c12` and `Cc1nc(Nc2ccc(F)cc2)nc(N2CCc3ccccc3C2C)c1C` (stereo not drawn) are within error of each other in progeny production: 29.5 ± 27% for the first, 20.9 ± 25% for the second.

`CC(N)C12CC3CC(CC(C3)C1)C2` (stereo not drawn) and `COc1c(NC(=O)[C@H]2CC[C@@H](COc3ccc([N+](=O)[O-])cc3)CC2)c(F)cc2c(=O)c(C(=O)O)cn(C3CC3)c12` are within error of each other in progeny production: 6.21 ± 1.8% for the first, 8.01 ± 7.4% for the second.

`O=C(O)c1ccccc1Sc1ncnc2sc3c(c12)CCC3` and `O=C(NC1CCCc2c1[nH]c1ccc(Cl)cc21)c1ccccn1` (stereo not drawn) are within error of each other in progeny production: 25.2 ± 16% for the first, 7.35 ± 5.1% for the second.

`O=C(Nc1ccccc1)N(Cc1cc(Br)ccc1O)c1ccc(F)cc1` and `O=C(Nc1ccc(-c2ccccc2)cc1)C1=C(O)C(Cc2ccccc2)OC1=O` (stereo not drawn) are within error of each other in progeny production: 17.4 ± 13% for the first, 6.02 ± 4.2% for the second.

`CCc1ccc(C2CC(C(F)(F)F)n3ncc(C(=O)NCc4ccc(OC)cc4)c3N2)cc1` (stereo not drawn) and `CCc1nc2ccc(Cl)cn2c1C(=O)NCc1ccc(N2CCC(c3ccc(OC(F)(F)F)cc3)CC2)cc1` are within error of each other in progeny production: 7.32 ± 3.4% for the first, 6.24 ± 4.5% for the second.

`O=C1NC(=S)N/C1=C\c1cc(Br)cc(Br)c1O` and `Nc1nc(=O)c(Br)c(-c2ccccc2)[nH]1` are within error of each other in progeny production: 10.2 ± 8.1% for the first, 9.38 ± 7.4% for the second.

`Nc1nnc(-c2ccc(Cl)cc2)s1` and `CC(C)Nc1ncnc2c1cnn2-c1ccc(Cl)cc1` are within error of each other in progeny production: 16.3 ± 16% for the first, 4.15 ± 2.5% for the second.

`CCC[C@H](NC(=O)[C@@H]1[C@H]2CCC[C@H]2CN1C(=O)[C@@H](NC(=O)[C@@H](NC(=O)c1cnccn1)C1CCCCC1)C(C)(C)C)C(=O)C(=O)NC1CC1` and `O=C(O)[C@H]1C2CCC(CC2)[C@@H]1Nc1nc(-c2c[nH]c3ncc(F)cc23)ncc1F` are within error of each other in progeny production: 10.3 ± 1.3% for the first, 14.2 ± 12% for the second.

`CCCCc1ccc(S(=O)(=O)Nc2cc(C)on2)cc1` and `Cc1onc(-c2ccccc2)c1-c1ccc(S(N)(=O)=O)cc1` are within error of each other in progeny production: 25 ± 22% for the first, 7.71 ± 5.3% for the second.

`CNCC(=O)OCc1cccnc1N(C)C(=O)OC(C)[n+]1cnn(C[C@](O)(c2cc(F)ccc2F)[C@@H](C)c2nc(-c3ccc(C#N)cc3)cs2)c1` (stereo partly drawn) and `CCNC(=O)Nc1cc2c(-c3ccnc(C)c3)ccc(CNC(=O)OC)c2cn1` are within error of each other in progeny production: 16.8 ± 10% for the first, 17.2 ± 9.9% for the second.

`NC[C@H]1OB(O)c2c(OCCCO)cccc21` and `CCN(CC)CCn1c(=N)n(CC(O)COc2ccc(Cl)cc2Cl)c2ccccc21` (stereo not drawn) are within error of each other in progeny production: 6.44 ± 4.8% for the first, 16.5 ± 20% for the second.

`Nc1nc(O)c2ncn([C@@H]3O[C@H](CO)[C@@H](O)[C@H]3F)c2n1` and `O=C(/C=C\n1cnc(-c2cc(C(F)(F)F)cc(C(F)(F)F)c2)n1)NNc1ccccn1` are within error of each other in progeny production: 9.71 ± 4.6% for the first, 7.21 ± 3.6% for the second.

`C[C@@H](O)[C@H](N)C(=O)NS(=O)(=O)c1cccc(-c2ccc3[nH]ncc3c2)c1` and `NC(=O)c1cnc2ccc(S(=O)(=O)c3ccccc3)cc2c1Nc1ccc(O)cc1` are within error of each other in progeny production: 20.2 ± 20% for the first, 17.7 ± 11% for the second.

`Cc1ccc(Oc2ccccc2-c2csc(N=C3NCCCN3)n2)c(C)c1` and `Cc1cc(C)n2nc(C(=O)NS(=O)(=O)c3c(C)cccc3OC(F)(F)F)nc2n1` are within error of each other in progeny production: 14.8 ± 12% for the first, 5.89 ± 3.9% for the second.

For `CC(C)(C)c1ccc(Oc2ccc(N)cc2)cc1`, the progeny production was 11.1 ± 5.3%.

Reference: the supplement of paper PMC10732440
